In PubChem BioAssay (NCI):
“And” between values parts separate entries of the source, which are not always exact repeats. Equal entries are not always repeated. About 83,000 compounds went through this panel and 20% of them were active in at least one assay; those are over-represented in the sample as a whole.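 Negative percent growth values reflect cell death: -40 means 40% of the cells present at the start died, and -100 means all died.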 The source made the active and inactive calls. Rule for the calls: active = growth percent below 10; inactive = the rest.

Tested on: MDA-MB-468 breast
Experiment: NCI-60 one-dose screen, 48 h (100 = growth as untreated, 0 = no growth, -100 = all killed)
Conditions: 10 µM unless noted

Structure (SMILES)	growth
COc1c(Cl)ccc2c(-c3nc4cc(Cl)c(F)cc4s3)cc(=O)oc12	80% (inactive)
CCOC(=O)c1c[nH][nH]c1=O	93.8% (inactive)
O=C(N[C@@H]1CCCc2ccccc21)[C@H](CCC(=O)N1CCN(C2CCCCC2)CC1)N1C(=O)[C@@H](N2C(=O)OC[C@@H]2c2ccccc2)[C@H]1/C=C/c1ccccc1	-34.6% (active)
COc1ccc(N2CCN(S(=O)(=O)c3oc(-c4ccccc4)nc3C#N)CC2)cc1	79.6% (inactive)
OCCCC1CCN(C(Cc2ccccc2)c2ccccc2)CC1 (centres undefined)	95.2% (inactive)
COc1cc2c(=O)n(CCN)c3c4cc5c(cc4ccc3c2cc1OC)OCO5	-31.7% (active)
Cc1cc(=O)n2nnc3c4ccccc4ccc3n12	15.5% (inactive)
OCc1cccc(-c2ccc3ncc(-c4nc(NC5CC5)ncc4F)n3c2)c1	-39.1% (active)
O=[N+]([O-])c1c(O)c(CNCCCO)cc(CNCCCO)c1O	108% (inactive)
Oc1[nH]c2ccc(Cl)cc2c1/C=c1/ccc2c(c1)N=C(c1cccs1)N=2	55.2% (inactive)
COc1ccc(-c2cn(Cc3ccc4c(Br)cc(Br)c(O)c4n3)nn2)cc1	72.2% (inactive)
CC1(C)OC2[C@@H](CNC(=O)NC(=O)NC(=O)CI)O[C@@H](n3cnc4c(NC(=O)Nc5ccccc5)ncnc43)[C@H]2O1 (some centres undefined)	64% (inactive)
COc1cccc2c1C(=O)c1c(O)c3c(c(O)c1C2=O)CC(O)(/C(C)=N/NC(=O)CCCCC(=O)N/N=C(\C)C1(O)Cc2c(O)c4c(c(O)c2C(OC2CC(N)C(O)C(C)O2)C1)C(=O)c1c(OC)cccc1C4=O)CC3OC1CC(N)C(O)C(C)O1 (centres undefined)	-1.37% [5 µM] (active)
COc1ccccc1OCC(O)CO (centres undefined)	114% (inactive) and 92.9% (inactive)
O=C(CNC(=O)OCc1ccccc1)NCC(=O)Oc1ccc([N+](=O)[O-])cc1	106% (inactive)
CS(=O)(=O)Nc1cccc(C(=O)NCc2ccc(N3CCOCC3)cc2)c1	93% (inactive)
CCCc1cc(C(N)=S)ccn1	102% (inactive)
CN(Cc1ccccc1)c1nc(Cl)c(C2CC(c3ccc(F)cc3)=NN2C=O)s1 (centres undefined)	77.5% (inactive)
COc1cc(F)c(-c2nc3c(C)cccc3n2Cc2c(F)cccc2F)c(F)c1	65.5% (inactive)
Cn1c(/C=C/[N+](=O)[O-])cc2ccccc21	-36.6% (active)

Structure (SMILES)	growth
COc1ccc(C2=NN(C(=O)c3cc(-c4ccc(C)cc4)nc4ccccc34)C(c3cc(-c4ccccc4)nn3-c3ccccc3)C2)cc1 (centres undefined)	98.1% (inactive)
c1ccc(-c2nnc(-c3ccccn3)s2)nc1	23.5% (inactive)
COC(=O)[C@]12CC[C@@H](C)[C@H](C)[C@@H]1C1=CC[C@@H]3[C@@]4(C)C(C=O)=C[C@@](C)(COC(=O)c5ccco5)[C@@H]4C(=O)C[C@@]3(C)[C@]1(C)CC2	9.8% (active)
COc1cccc(CC(C)=C(c2ccc(OCCN3CCCCC3)cc2)c2ccc(OCCN3CCCCC3)cc2)c1	-82.8% (active)
N#Cc1cnc2cc(OC[C@@H](O)CO)c(NC(=O)CC3CSSC3)cc2c1Nc1ccc(OCc2cccc(F)c2)c(Cl)c1	-74.8% (active)
CCN1CC(=O)N(/N=C2\C(=O)Nc3ccccc32)C1=S	73.1% (inactive)
COc1ccc(/C(C#N)=C/c2cccc(OC)c2OC)cc1	-19.3% (active)
CN1CCN(Cc2ccc(NC(=O)c3cncc(C#Cc4cnc5ccc(NCCO)nn45)c3)cc2C(F)(F)F)CC1	-55.5% (active)
O=C(NNc1nc2cc(F)ccc2n2c(CN3CC4CNCC4C3)ccc12)c1cnccn1 (centres undefined)	3.88% (active)
Cc1ccc(S(=O)(=O)n2cc(C(=O)C(=O)Nc3ccncc3)c3ccccc32)cc1	1.96% (active)
Cc1ccc2c(c1)C(C)Cc1c(ncnc1-n1cnc3ccccc31)N2C (centres undefined)	30.8% (inactive)
C1=C(N2CCCC2)CCC1	96.2% (inactive)
CC1=NN(c2ccccc2)C(=O)/C1=C\N1CC(=O)NC1=S	101% (inactive)
C#CC[C@@H]1C[C@]2(C)[C@H]3CC[C@@H]4[C@H]5C(C(=C)C)CC[C@]5(C(=O)NCCCCCCCCN)CC[C@@]4(C)[C@]3(C)CC[C@H]2C(C)(C)[C@H]1OC(C)=O (some centres undefined)	105% (inactive)
CC(C)(O)CCl	103% (inactive)
Cc1cc2cc3cc(C)c(N)cc3[n+](C)c2cc1N	-28.8% (active)
O=C1Nc2ccc3c(c2/C1=C\c1cc2c(cc1Br)OCO2)OCO3	-11.9% (active)
COc1cc(/C=N/NC(=O)c2ccc(-n3cc(-c4ccccc4)nn3)cc2)cc(OC)c1OC	31.6% (inactive)
CC(=O)Nc1nc(C)c(C(=O)N/N=C/c2cccn2C)s1	111% (inactive)
